# ST2 inh = inhibitors of human ST2 (IL1RL1) binding to IL-33, primary screen, biochemical, AlphaLISA | hit rate 2.3% among 78,000 | Interleukin-1 receptor-like 1 (Homo sapiens), Q01638 | inhibition, % for hits at 17 µM | AlphaLISA ST2-Fc/biotin-IL-33 interaction, 1 h; in the data active = inhibition above about 30%
# Target sequence (Q01638 whole entry, looked up): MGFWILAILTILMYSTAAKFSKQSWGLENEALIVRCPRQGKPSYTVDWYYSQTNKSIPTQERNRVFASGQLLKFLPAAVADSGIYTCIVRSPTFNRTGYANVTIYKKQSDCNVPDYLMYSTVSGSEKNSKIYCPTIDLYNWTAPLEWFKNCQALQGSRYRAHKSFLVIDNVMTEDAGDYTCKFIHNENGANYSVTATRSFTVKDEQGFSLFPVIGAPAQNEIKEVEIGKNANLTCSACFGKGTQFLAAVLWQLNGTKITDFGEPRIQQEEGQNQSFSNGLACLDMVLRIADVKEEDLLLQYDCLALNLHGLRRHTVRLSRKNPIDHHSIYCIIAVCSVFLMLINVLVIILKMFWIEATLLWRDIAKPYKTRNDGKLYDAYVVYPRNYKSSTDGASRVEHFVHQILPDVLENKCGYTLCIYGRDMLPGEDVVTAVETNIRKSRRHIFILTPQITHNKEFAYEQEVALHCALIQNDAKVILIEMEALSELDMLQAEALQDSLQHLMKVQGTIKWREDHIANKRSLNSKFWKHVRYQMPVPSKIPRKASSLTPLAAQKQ
# * marks the source's active call; other numbers are inactive results; i = inactive; ! = not active in a repeat. This excerpt belongs to a sample that is enriched for hits.
SMILES,ST2 inh
Cc1ccc(C)c(CC(=O)N2C[C@@H](C(=O)O)C[C@@H](C(=O)N3CCCC3)C2)c1,i
COC(=O)c1ccc(C(=O)N=c2sc3cccc(OC)c3n2C)cc1,i
CCCc1ccc(S(=O)(=O)N2CCN(c3cc(-c4ccc(OC)cc4)ncn3)CC2)cc1,i
Cc1cc(OCC(=O)N2N=C(C3CCCCC3)CC2(O)C(F)(F)F)ccc1Cl (stereo not given),i
CCn1c2ccccc2c2cc(/C=C/[N+](=O)[O-])ccc21,38%*
Cc1cc(-c2cc(NC3CCNCC3)nc3[nH]ccc23)c(=O)[nH]c1C,38%*
CC1CCCCN1C(=O)c1oc(=O)c2ccccc2c1-c1ccccc1 (stereo not given),i
CN1C[C@@H](NC(=O)c2ccc3c(c2)OCO3)C[C@H]1c1nc(-c2cccnc2)no1,i
O=c1/c(=C\c2cccc([N+](=O)[O-])c2)sc2nc3ccccc3n12,i
CCCOc1ccc2oc(=O)c3c(c2c1)CCCN3C(=O)CN1CCCC(C(=O)OCC)C1 (stereo not given),i
COc1cc(N2C(=O)Cn3c2nc2c3c(=O)n(C)c(=O)n2C)c(OC)cc1Cl,i
O=C(Nc1ccc2c(c1)OCCO2)C1COc2ccccc2O1 (stereo not given),i
COc1ccccc1/C=C1N=C(/C=C/c2ccccc2OC)OC\1=O,37%*
CC(=O)C1=C(O)C(=O)N(c2ccc(C)cc2)C1c1cccc([N+](=O)[O-])c1 (stereo not given),i
CC1=CC(=O)C=C(C)C1=NOC(=O)c1ccc([N+](=O)[O-])cc1[N+](=O)[O-],i
O=C1NN(c2cccc(Br)c2)C(=O)/C1=C\c1ccccc1,i
OC1CCCN(Cc2ccc(F)c(F)c2)C1 (stereo not given),i
COc1ccc(NC2(C(=O)N3[C@@H]4CC[C@H]3CNC(=O)C4)CCCC2)cc1,i
Nn1c(SCC(=O)NC23CC4CC(CC(C4)C2)C3)nnc1-c1ccc(Cl)cc1Cl,i
COc1ccc(C2C(C#N)=C(N)SC(N)=C2C#N)c(OC)c1,i
CC1(C)CC(=O)C2=C(C1)Nc1nc(SCc3ccccc3Cl)nn1C2c1ccncc1 (stereo not given),42%*!
Cc1ccc(SCC(=O)Nc2ccc(C)c(OCc3cc(=O)n4cccc(C)c4n3)c2)cc1,i
O=C1NC(=Nc2cccc(Cl)c2Cl)S/C1=C/c1ccco1,i
O=C(CCCCCN1C(=O)c2ccccc2C1=O)Nc1ccc(Cl)cc1,i
COc1ccc(CCCNC(=O)c2ccc(-c3cccc(F)c3)nc2)cc1,i
SMILES,ST2 inh
O=C(CCN1CCCCCC1)Nc1ccc2c(c1)CCC2,i
Cc1ccc(C)c(NCC(O)Cn2c(C)c(C)c3ccccc32)c1 (stereo not given),i
CN(C)c1ccc(CNc2ccc3c(c2)ncn3C)cc1,46%*!
CCNC(=O)CC1SC(=Nc2ccc(OC)cc2)N(C)C1=O (stereo not given),i
N#Cc1ccc(Oc2ccc(C(=O)c3ccccc3)cc2)cc1C#N,i
O=c1[nH]c2ccc(S(=O)(=O)NCCOc3ccccc3F)cc2s1,i
Cc1ccc(-c2ccc(CCC(=O)O)[nH]2)cc1,35%*
O=C1NN(c2ccc(Br)cc2)C(=O)/C1=C\c1cccn1-c1ccc([N+](=O)[O-])cc1,33%*
O=C(Cn1c(=O)sc2ccccc21)N1CCN(c2ccc(Cl)cc2)CC1,i
O=C(Nc1ccc(Br)cc1)c1ccc(Cl)cc1Cl,i
CCOC(=O)c1c(NC(=O)c2cc(F)c(F)cc2Cl)sc2c1CCC2,i
COc1cccc(OC)c1C(=O)Nc1sc2c(c1C(N)=O)CCC(C(C)(C)C)C2 (stereo not given),i
CC(C)Cc1nc(CC2C(=O)N(C)C(=O)N2C)n(-c2ccc(F)cc2F)n1 (stereo not given),i
COCCn1cc(C(=O)N2CCCC2)c2c3ccccc3n(C)c2c1=O,i
O=C(CCc1ccccc1)N1CCc2ccccc21,i
Cc1cccc(N=Cc2c(Nc3cccc(C)c3)nc3ccccn3c2=O)c1,44%*
O=C(c1ccccn1)N1CCC2(CCCN(Cc3ccccc3F)C2=O)C1 (stereo not given),i
CCCCC(=O)Nc1ccc(S(=O)(=O)Nc2cc(OC)ncn2)cc1,i
Cc1nc2sccn2c1C(=O)N1[C@H]2CCNC[C@@H]1CC2,i
C=CCNc1nc(-c2ccc([N+](=O)[O-])cc2)nc2ccccc12,i
O=C(CN1CCCCC1)Nc1ncc(Cc2ccc(Br)cc2)s1,i
Cc1ccccc1N1CCN(Cc2ccc(Br)s2)CC1,i
O=[N+]([O-])c1ccc(N=Cc2cc(Br)cc(I)c2O)cc1,i
Cc1cc(C)n(CC(C)NCc2ccc(-n3cncn3)cc2)n1 (stereo not given),i
CCC(C)N(Cc1ccsc1)C(=O)c1cccnc1NC (stereo not given),i
SMILES,ST2 inh
COc1ccc(C2CC(=O)C3=C(C2)Nc2ccccc2NC3c2ccccc2C)cc1 (stereo not given),i
CCCCN(C)Cc1cc(O)ccc1[N+](=O)[O-],i
CCN(CC)S(=O)(=O)c1ccc(NC(=O)COc2ccc(C)cc2Br)cc1,i
CCC1Oc2ccc(C)cc2N(CC(=O)NCCCN2CCCC2=O)C1=O (stereo not given),i
COc1ccc(N2C(N)=C(C#N)C(c3ccc(OC)c(OC)c3)C3=C2CC(C)(C)CC3=O)cc1 (stereo not given),i
COc1cc(C(=O)Nc2ccc(-c3nc4cc(C)ccc4o3)c(O)c2)cc(OC)c1OC,i
Cc1cccc(CN2CCC(n3cc(CN4CCCC4)nn3)CC2)c1,i
C=C(C)CN(CC)Cc1cc(OC)c(OC)c(OC)c1,i
Cc1ccc(S(=O)(=O)Nc2ccc3oc4c(c3c2)CCCC4)c(C)c1,i
CCOc1cc(/C=C2/C=C(c3ccc(C)cc3)OC2=O)ccc1O,31%*
Cc1nnc2n1N=C(c1ccc(Cl)cc1)CS2,39%*!
Cc1ccc(Cn2cc(CCC(=O)O)c3ccccc32)cc1,i
COc1cccc(OCC(O)CN2CCCC(C)C2)c1 (stereo not given),i
O=C1Nc2ccc(-c3ccc(Cl)cc3)cc2C(=O)N2CCN(C(=O)c3ccccc3)C[C@H]12,i
O=C1CC(Nc2ccc(N3CCOCC3)cc2)C(=O)N1c1cccc([N+](=O)[O-])c1 (stereo not given),47%*
Cc1ccc(C(=O)N2N=C(c3cccc(Br)c3)CC2(O)C(F)(F)F)o1 (stereo not given),i
O=C(O)CCC(=O)Nc1cccc(NC(=O)CCC(=O)O)n1,i
CCOc1cc(/C=C2\C(=O)Nc3ccc(Br)cc32)cc(Cl)c1O,33%*
CCc1ccccc1NC(=O)c1ccc([N+](=O)[O-])cc1,i
Nc1ccc(C(=O)Nc2ccccc2)c(N)c1,i
C/C=C/C(=O)Nc1ccccc1-c1ccc(-c2ccn[nH]2)cc1,i
COc1ccc(C=NS(=O)(=O)c2ccc(C)cc2)c(OC)c1,i
COC(=O)[C@@H]1Cc2ncn(Cc3ccc(OC)cc3)c2CN1C(=O)c1ccc(OC)cc1,i

# Screens from PubChem.
